The values that follow come from PubChem BioAssay (EPA / NIEHS).

What is called AC50 is the concentration giving half of the maximal activity seen.

Active and inactive are the calls of the source. Rule for the calls: active = hit-call score of the fitted dose curve at least 0.9, where 1 is the maximum; inactive = score below 0.9.

The nature of this assay: CCTE_Padilla_ZF_Score.Living: CCTE's 144 Hour Post-fertilization zebrafish Assay Score for Viability, Padilla Lab (AID 2284410).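 Note: larval death at 6 dpf judged by absent heartbeat or coagulation.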 How it is done: CCTE_Padilla_ZF_Phenotype_Score is a whole embryo, multiplexed assay using zebrafish ova exposed for 144 hours post fertilization on a 96-well plate.CCTE_Padilla_ZF_Score.Living is one of one assay component(s) measured or calculated from the CCTE_Padilla_ZF_Phenotype_Score assay. It is designed to make measurements of zebrafish development as detected with brightfield microscopy of developing zebrafish embryos.Data from the assay component CCTE_Padilla_ZF_Score.Living was analyzed into 1 assay endpoints. This assay endpoint, CCTE_Padilla_ZF_Score.Living, was analyzed in the positive analysis fitting direction relative to DMSO as the negative control and baseline of activity. Using a type of viability reporter, gain-of-signal activity can be used to understand changes in developmentals as they relate to the whole embryo. To generalize the intended target to other relatable targets, this assay endpoint is annotated to the zebrafish development intended target family, where the subfamily is embryonic mortality.
Zebrafish husbandry: Wild type adult zebrafish (Danio rerio; undefined outbred stock obtained from Aquatic Research Organisms, Hampton, NH, 03842) were housed in an AAALAC-approved animal facility at 28C with a 14:10 h light: dark cycle (lights on at 08:30 h). Adult fish (2-3 females per male; density = 15-20 adults per tank) were kept in one of several 9-liter (L) flow-through colony tanks (Aquaneering Inc., San Diego, CA). All adults in a colony tank were placed in a 2 L (static) breeding tank (Aquatic Habitats, Apopka, FL) one hour prior to light onset. Typically, adults from two to three colony tanks were mated on the same day. Two hours after light onset the adults were returned to the colony tank. All embryos were gathered from each breeder tank, pooled, and placed in a 28C water bath for 2 h, followed by two washes with 0.06% bleach (v/v) in 10% Hanks' Balanced Salt Solution (13.7 mM NaCl 0.54 mM KCl, 25 uM Na2HPO4, 130 uM CaCl2 100 um MgSO4 and 420 um NaHCO3,), hereafter referred to as Hanks' solution, for 5 min in order to remove any residual bacteria or fungi. Immediately following washing, the embryos were examined, and healthy embryos were separated from dead or unfertilized eggs and moved into fresh Hanks'. Chemical exposures: Zebrafish embryos were exposed in 96-well plates. Between 6- and 8-hours post fertilization (hpf), healthy embryos (with chorions) were transferred, one embryo per well, into 96 well (0.5 mL) microtiter plates (Cell Culture-Treated, Flat-Bottom Microplate 96 well [Corning Costar, Kennebunk, ME; Cat 09-761-145]) filled with 200 uL of Hanks' solution. A random number generator was used to assign the order in which the rows of embryos were plated in 96 well plates each week. After plating, the embryos were dosed with 0.8 uL of the chemical dosing solution then immediately sealed with AlumaSeal II (Excel Scientific Inc, Victorville, CA) to prevent volatilization of the chemicals, and then placed in a leakproof secondary container. These containers were placed in an incubator maintained on a 14:10 h light: dark cycle at 26C for rearing. On 5 dpf, live larvae were gently moved out of the plate with test chemicals and into a new 96 well mesh plate (Millipore Corp., Bedford, MA) with just the Hanks' solution. Once within the mesh well plate, the animals were rinsed with 400 uL of fresh Hanks' three times, and then the plates were covered with a non-adhesive material (Microseal A, BioRad, Hercules, CA), plate lid added, and then plate sides wrapped in Parafilm (PM992, Bermis Company, Neenah, WI), and returned to the incubator. […]
As for `O=C(O)C(F)(F)C(F)(F)C(=O)O`, the call was inactive.

Consider `CC(O)C(F)(F)C(F)(F)F` (centres undefined), for which the molecule was called inactive.

For `O=C(O)C(F)(OC(F)(F)C(F)(F)C(F)(F)F)C(F)(F)F` (centres undefined), the call was inactive.

Turning to `FC(F)(F)C(F)(C(F)(F)F)C(F)(F)C(F)(F)CC1CO1` (centres undefined), the molecule was classed as inactive.

For `OCC(F)(F)OC(F)(F)C(F)(F)OC(F)(F)C(F)(F)OC(F)(F)F`, the AC50 is 88.8 µM (active).

For the molecule `COC(=O)C(F)(F)C(F)(F)OC(F)(C(F)(F)F)C(F)(F)OC(F)=C(F)F` (centres undefined), the molecule was called inactive.

`NC(=O)C(F)(F)C(F)(F)F`: the result was inactive.

With `O=S(=O)(F)C(F)(F)C(F)(F)C(F)(F)C(F)(F)C(F)(F)C(F)(F)C(F)(F)C(F)(F)F`, the molecule was classed as inactive.

As for `O=C(O)C(F)(F)OC(F)(F)C(F)(F)OC(F)(F)C(=O)O`, the molecule was called inactive.

Consider `O=C(O)C=CC(F)(C(F)(F)F)C(F)(F)F`, for which the result was inactive.

For `OCC(F)(F)OC(F)(F)C(F)(F)OC(F)(F)C(F)(F)OC(F)(F)CO`, the AC50 was 32.1 µM (active).

On to `OCC(F)(F)OC(F)(F)C(F)(F)OC(F)(F)CO`, for which the molecule was called inactive.

As for `O=C(O)C(F)(F)OC(F)(F)C(F)(F)OC(F)(F)F`, the molecule was classed as inactive.

`C=CC(=O)OCC(F)(F)C(F)F`: the AC50 was 20.7 µM (active).
